Assay [1] deals with PRKAA1.
For assay [2], the system named is RPS6KA1.
Assay [3] concerns PRKCD.
Assay [4] has as its system PRKCE.
For assay [5], the system named is PRKCQ.
The subject of assay [6] is PRKCH.
In assay [7] the test system is PRKD2.
The subject of assay [8] is PRKD3.
Assay [9] deals with PRKX.
Assay [10] has as its system PTK2B.
Assay [11] deals with PTK6.
The test system of assay [12] is RIOK2.
Assay [13] concerns ROCK1.
Assay [14] concerns ROCK2.

As to `COc1cc(Nc2cnc(C#N)c(O[C@H](C)CN(C)C)n2)ncc1-c1cnn(C)c1` [CCT244747], the Kinases covered result in [1] was “PRKAA1”; in assay [2] it was “RPS6KA1”.

In the case of `NCC1CCC(CNc2nc(NCc3ccccc3OC(F)(F)F)ncc2[N+](=O)[O-])CC1` (centres unmarked) [BIRZ0518XX], the results for the Kinases covered result in assay [3], in assay [4] and in [5] were “PRKCD”, “PRKCE” and “PRKCQ”, respectively. Consider `CCn1c(-c2nonc2N)nc2c(C#CC(C)(C)O)nc(OCCNC)cc21.Cl` [GSK949675], for which the Kinases covered result in assay [6] is “PRKCH”. With `COc1ccc2nc(-c3cccc(C)n3)nc(Nc3ccncc3)c2c1` [GSK204919], the Kinases covered entry in assay [7] is “PRKD2”. Turning to `Cc1cccc(-c2nc(Nc3ccncc3)c3ccccc3n2)n1` [GW855857], the Kinases covered result in assay [7] is on record as “PRKD2”; in assay [8] it was “PRKD3”. Take `CNc1nc(-c2ccc3c(N)n[nH]c3c2)cc(N2C[C@@H](C(=O)Nc3ccccc3)CC[C@H]2C)n1` [GSK2298859]: the Kinases covered entry in assay [9] is given as “PRKX”. With `COc1cc(N2CCN(C(C)C)CC2)ccc1Nc1nc(Nc2ccc(F)cc2C(=O)NC[C@@H](O)CO)c2cc[nH]c2n1` [GSK1392956A], the Kinases covered result in assay [10] is given as “PTK2B”.

On to `COc1cc(N2CCN(C)CC2)ccc1Nc1ncc2c(n1)N(C)c1ccccc1C(=O)N2` [XMD8-87], for which the Kinases covered result in assay [11] was “PTK6”.

In the case of `CCCc1cc(N2CCCN(C)CC2)nc2sc3c(N)ncnc3c12` [BI00604564], the Kinases covered entry in [12] is listed as “RIOK2”. `Cc1cc(NC(=O)c2cccc(NC(=O)/C=C/CN(C)C)c2)ccc1Nc1nccc(-c2cccnc2)n1` [JNK-IN-7]: the Kinases covered entry in [12] was “RIOK2”. Consider `CC1=C(C(=O)Nc2ccc3[nH]ncc3c2)C(c2ccc(Cl)c(Cl)c2)CC(=O)N1` (centres unmarked) [GSK299115A], for which the Kinases covered entry in assay [13] is “ROCK1”. In the case of `CCn1c(-c2nonc2N)nc2cncc(C(=O)N3CC[C@H](N)C3)c21.Cl` [SB-772077-B], the Kinases covered entry in assay [14] is on record as “ROCK2”. The same measure, in the same setting: in the case of `CCn1c(-c2nonc2N)nc2cncc(CNC3CCNCC3)c21` [SB-747651A] it was “ROCK2”.

(Values after PMC7826789 (International Journal of Molecular Sciences, 2021).)
